According to PubChem BioAssay AID1053205 (Broad Institute, 2014):
Entries with a potency or affinity are not part of this list. Results filed as inconclusive are left out. Calls of active or inactive are those of the source.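 Rule for the calls: active = compounds lowering the FRET ratio whose fitted half-maximal concentration is at most twice their top tested dose; inconclusive = flat partial drop between 30 and 70 percent, or bad fit; inactive = the rest.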

Molecular target: Voltage-dependent L-type calcium channel subunit alpha-1D (Homo sapiens) (UniProt Q01668)
Sequence (Q01668 whole entry, looked up, the tested form may be a part): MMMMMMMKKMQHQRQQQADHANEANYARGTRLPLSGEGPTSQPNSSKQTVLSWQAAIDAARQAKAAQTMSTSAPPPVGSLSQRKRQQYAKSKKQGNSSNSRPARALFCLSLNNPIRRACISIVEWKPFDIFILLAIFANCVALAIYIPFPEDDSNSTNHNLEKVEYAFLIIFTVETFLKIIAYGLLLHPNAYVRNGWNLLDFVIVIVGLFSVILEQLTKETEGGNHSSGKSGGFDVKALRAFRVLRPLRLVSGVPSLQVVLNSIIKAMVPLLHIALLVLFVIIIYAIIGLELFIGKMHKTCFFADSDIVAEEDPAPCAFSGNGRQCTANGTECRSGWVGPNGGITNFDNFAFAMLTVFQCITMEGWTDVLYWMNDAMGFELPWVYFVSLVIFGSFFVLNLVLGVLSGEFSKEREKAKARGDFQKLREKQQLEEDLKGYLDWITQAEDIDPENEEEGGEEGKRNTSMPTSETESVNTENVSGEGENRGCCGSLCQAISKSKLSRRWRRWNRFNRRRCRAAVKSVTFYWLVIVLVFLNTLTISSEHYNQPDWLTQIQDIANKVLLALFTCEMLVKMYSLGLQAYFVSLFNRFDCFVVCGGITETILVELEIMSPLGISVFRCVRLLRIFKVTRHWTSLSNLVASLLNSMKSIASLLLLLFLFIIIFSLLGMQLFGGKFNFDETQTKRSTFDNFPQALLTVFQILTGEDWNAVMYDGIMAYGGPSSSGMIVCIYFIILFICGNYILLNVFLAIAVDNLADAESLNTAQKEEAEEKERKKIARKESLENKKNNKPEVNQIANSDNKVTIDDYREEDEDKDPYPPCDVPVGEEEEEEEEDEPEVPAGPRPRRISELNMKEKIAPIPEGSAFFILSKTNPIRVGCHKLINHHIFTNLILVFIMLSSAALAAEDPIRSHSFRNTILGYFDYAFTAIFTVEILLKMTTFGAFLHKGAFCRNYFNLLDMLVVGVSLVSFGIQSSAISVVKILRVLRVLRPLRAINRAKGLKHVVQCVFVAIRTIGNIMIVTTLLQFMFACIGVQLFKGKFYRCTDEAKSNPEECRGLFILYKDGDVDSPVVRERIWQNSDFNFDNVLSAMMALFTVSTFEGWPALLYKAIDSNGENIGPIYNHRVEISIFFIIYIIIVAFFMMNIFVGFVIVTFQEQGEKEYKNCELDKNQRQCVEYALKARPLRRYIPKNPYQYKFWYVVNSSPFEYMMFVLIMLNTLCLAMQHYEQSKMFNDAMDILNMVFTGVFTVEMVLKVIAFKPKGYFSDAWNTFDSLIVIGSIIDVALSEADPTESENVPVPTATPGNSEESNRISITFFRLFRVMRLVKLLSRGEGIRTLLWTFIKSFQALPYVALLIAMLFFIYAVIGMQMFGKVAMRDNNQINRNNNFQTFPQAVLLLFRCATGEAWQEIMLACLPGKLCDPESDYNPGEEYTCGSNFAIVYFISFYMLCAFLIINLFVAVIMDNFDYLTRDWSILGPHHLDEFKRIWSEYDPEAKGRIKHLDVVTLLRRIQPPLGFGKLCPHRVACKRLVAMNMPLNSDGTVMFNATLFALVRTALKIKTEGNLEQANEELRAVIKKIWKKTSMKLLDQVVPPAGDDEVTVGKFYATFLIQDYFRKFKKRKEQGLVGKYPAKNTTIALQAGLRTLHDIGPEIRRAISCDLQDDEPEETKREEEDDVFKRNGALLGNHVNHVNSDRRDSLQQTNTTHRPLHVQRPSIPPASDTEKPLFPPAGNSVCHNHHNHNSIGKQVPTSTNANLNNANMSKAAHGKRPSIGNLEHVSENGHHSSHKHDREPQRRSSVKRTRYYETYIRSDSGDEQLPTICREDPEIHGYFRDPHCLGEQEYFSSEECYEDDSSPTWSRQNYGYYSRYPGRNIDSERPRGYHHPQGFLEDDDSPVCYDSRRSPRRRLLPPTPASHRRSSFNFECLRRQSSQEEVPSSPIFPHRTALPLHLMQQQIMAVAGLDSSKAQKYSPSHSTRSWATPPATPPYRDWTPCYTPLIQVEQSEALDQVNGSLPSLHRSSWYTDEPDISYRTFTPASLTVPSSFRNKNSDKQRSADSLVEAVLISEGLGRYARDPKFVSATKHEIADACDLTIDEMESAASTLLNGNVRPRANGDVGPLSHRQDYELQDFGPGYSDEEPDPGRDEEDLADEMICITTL
Assay: disruptors of CaV1.3 IQ/ICDI domain association – cell-based, HEK293, YFP-IQ/CFP-ICDI FRET, cherry-picks, dose response (AID 1053205);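 note: 0% = median of neutral control wells and -100% = median of positive control wells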
Conditions: HEK293 YFP-IQ/CFP-ICDI FRET ratio, 10 min; series mostly up to 35 µM

outcome, inactive:
CCCn1c(=N)c(S(=O)(=O)c2ccccc2)cc2c(=O)n3ccccc3nc21, C[C@H](NC(=O)c1nc[nH]c1C(=O)N[C@@H](Cc1ccccc1)C(=O)OC(C)(C)C)C(=O)OCc1ccccc1, O=c1oc2cc(O)ccc2cc1-c1nc2ccccc2o1, CCOc1ccc(C(=O)c2cc3ccc(O)cc3oc2=O)cc1, Cc1nc2ccccc2c2oc(C(=O)NCCCN3CCC(C)CC3)cc12, CN(C)/C=C/C(=O)c1c(F)cccc1F, O=c1[nH]c2ccccc2nc1/C=C/c1ccccc1, O=C(O)c1cccc(Nc2nc(-c3cc4ccccc4oc3=O)cs2)c1, COc1ccc(CCNC(=O)c2cc(S(=O)(=O)N3CCCCC3)c[nH]2)cc1OC, COc1ccc(-[n+]2c(C)cc(/C=C3\Sc4ccccc4N3C)cc2C)cc1, Cc1cccn2c(=O)c3cc(C(=O)NC(C)c4ccccc4)c(=N)n(CCCn4ccnc4)c3nc12 (configuration not stated), Cc1cc2c(C)cc(=O)oc2c2c1NCCC2, CCC(C)NC(=S)N1CCN(Cc2ccc3c(c2)OCO3)CC1 (configuration not stated), O=C(CCCN1C(=O)CSc2ncccc21)N1CCN(Cc2ccccc2)CC1, CCCCn1nc(NC(=O)c2cccs2)c2cc3cc(OC)ccc3nc21, O=C(COC(=O)c1cc(S(=O)(=O)N2CCCCC2)ccc1N1CCOCC1)c1ccccc1Cl, N#Cc1c(NCCCO)nc(NCc2ccccc2)c2c1CCN(Cc1ccccc1)C2, COC(=O)C1=CN(C)C=C(C(=O)OC)C1c1ccccc1Cl, CCN1CCc2c(sc(NC(=O)Nc3ccc(Cl)c(Cl)c3)c2C(N)=O)C1, CCCCCCSc1cc(-c2nc3cc(C)ccn3c2NCCCC)ccc1OC, CCOc1ccc2nc(NCCNC(=O)CC)c(C#N)cc2c1, COc1ccccc1C(=O)c1cc2ccc(O)cc2oc1=O, CCOc1ccc2nc(NCCCNC(=O)c3cc(OC)c(OC)c(OC)c3)c(C#N)cc2c1, O=[N+]([O-])c1cccc(Nc2c3ccccc3nc3ccccc23)c1, COc1ccccc1N1CCN(C2CCC(C)CC2)CC1 (configuration not stated), Cc1cccn2c(=O)c3cc(C(=O)NCc4ccco4)c(=N)n(CCc4ccccc4)c3nc12, COc1c(Cl)cc(-c2noc(C)c2C(=O)NCc2ccc3c(c2)OCO3)cc1Cl, O=C(O)c1ccc(N/N=C/c2ccc(-c3ccccc3Cl)o2)cc1, CN(C)C(=O)CSc1nc2ccc(C(=O)c3ccccc3)cc2[nH]1, Cc1cc(-c2ccccc2)c2ccc(NC(=O)C(C)(C)C)nc2n1, COc1cc2sc3cc(NCC[C@@H]4CCCN4C)ccc3c(=O)c2cc1OC, CCCOc1ccc(C(=O)NNC(=S)NC(=O)c2ccco2)cc1, CCOc1ccc(C2C(C#N)=C(N)Oc3cc(O)ccc32)cc1OCC (configuration not stated), COc1ccccc1NS(=O)(=O)c1cc(NC(=O)CCNC(C)=O)ccc1C, C=CCn1c(=N)c(C#N)cc2c(=O)n3ccccc3nc21, CCC(=O)N1C(C(=O)NCc2ccc(OC)cc2)CSC1c1ccc(OC)cc1 (configuration not stated)

FRET change, negative = inhibition, inactive:
CCOC(=O)c1cc2c(=O)n3ccccc3nc2n(C(C)C)c1=NC(=O)c1ccco1 208% [at 8 µM]
